Data taken from PubChem BioAssay AID588382 (National Center for Advancing Translational Sciences (NCATS), 2011).
The campaign covered roughly 1,300 compounds. About 150 (12%) were called active. Roughly 30% stayed inconclusive and do not appear here. The full list was thinned out, with actives kept by preference. Values without a mark were called inactive. The call rests on the fitted dose curve; in most records, active means well fitted cell-killing curve with a large enough effect; inconclusive means small, poorly fitted or top-dose-only effect, or effect the other way; inactive means flat fitted curve, though single readings scatter.
On the % scale 0 is the no-effect control and ±100 the full control effect; potency means the concentration at half of the fitted maximal effect.

Assay: qHTS of small molecules that selectively kill Giardia lamblia: Hit Validation in HepG2 cytotox;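 further: compound exposure lasted overnight at 37 deg C; nearly all actives have a fitted effect of over 55% in size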;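 on activity change, negative = cytotoxicity: viability measured as cellular ATP by ATPLite luminescence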
Details: cell viability; Potency: HepG2 cytotoxicity; series mostly up to 38.3 µM; activity change, negative = cytotoxicity: at the top concentration
Text: Giardia lamblia is a human pathogen afflicting impoverished nations, and the most common cause of outbreaks of diarrhea in the United States. Giardia has been classified by the CDC as a category B bioterrorism organism. The favored anti giardiasis drugs in the US are metronidazole or tinidazole, compounds that have undesirable side effects. Moreover, increasing resistance to drug regimes and recurrence are a concern. It is thus clear that alternative drug treatments are needed.
In a collaboration between the University of Maryland, College Park and the NIH Chemical Genomics Center, a bioluminescence Giardia viability assay based on the trophozoites' ATP content was developed. This assay is suitable for high throughput screening, and miniaturized the assay for compound screening in 1536-well plates. The goal of the project is to screen the Molecular Libraries Small Molecule Repository (MLSMR) for compounds that selectively kill Giardia trophozoites. This counterscreen looks at the toxicity of the compounds against the human HepG2 cell line.
NIH Chemical Genomics Center [NCGC]
NIH Molecular Libraries Probe Centers Network [MLPCN]
Assay Submitter (PI): Osnat Herzberg, University of Maryland, College Park, MD.
4 uL of HepG2 cells ae dispensed into white 1536-well plates. They are incubated overnight at 37 deg C and then 23 nL of compounds are transferred to the wells with a pintool. Plates are incubated overnight at 37 deg C. 2 uL of ATPLite is added and the plates are incubated for 15 min at room temperature before they are read on the ViewLux for luminiescence.
For COC(=O)c1nc(-c2ccc3c(n2)C(=O)C(N)=C(OC)C3=O)c(N)c(-c2ccc(OC)c(OC)c2O)c1C, the Potency was 1.04 µM (active).
With COC(COC(N)=O)C1=C(N2CC2)C(=O)C(C)=C(N2CC2)C1=O (stereo not given) the Potency was 0.185 µM (active).
With CCOC(=O)C1CCCN(c2ccc([N+](=O)[O-])c3nonc23)C1 (stereo not given) the “activity change, negative = cytotoxicity” value was 21%.
With CC1=C(N2CC2)C(=O)C(CO)=C(N2CC2)C1=O the Potency was 0.0656 µM (active).
For O=c1c2ccccc2nc(/C=C/c2ccc([N+](=O)[O-])o2)n1-c1ccc(O)cc1, the Potency was 3.69 µM (active).
For CNC(=O)Oc1cccc(-c2cn3cc(Cl)ccc3n2)c1, the Potency was 1.85 µM (active).
With CCCCn1c(=O)c(C(=O)NCc2ccccc2OC)c(O)c2ccccc21 the “activity change, negative = cytotoxicity” value was -9.37%.
With Cc1nc2c(=O)n(C)c(=O)nc-2n(C)n1 the Potency was 0.656 µM (active).
For O=[N+]([O-])c1cc([As](=O)(O)O)ccc1O, the “activity change, negative = cytotoxicity” value was -5.69%.
In the case of c1ccc2c(c1)[IH]c1ccccc1-2, the Potency is reported as 0.0927 µM (active).
With O=[N+]([O-])c1ccc(-c2ccccc2)c([As](=O)(O)O)c1 the “activity change, negative = cytotoxicity” value was 13.1%.
With C=CC1CN2CCC1CC2[C@@H](OC(=O)c1ccc(OC)cc1)c1ccnc2ccccc12 (stereo not given in full) the “activity change, negative = cytotoxicity” value was 8.63%.
With [Hg+][c]1ccccc1 the Potency was 1.85 µM (active).
In the case of Cc1ccc(C(c2nnnn2Cc2ccccc2)N2CC=C(c3ccc(F)cc3)CC2)cc1 (stereo not given), the “activity change, negative = cytotoxicity” value is reported as -4.33%.
With CN(C)C(=O)Oc1ccc(Br)c2ccccc12 the “activity change, negative = cytotoxicity” value was 4.5%.
With C[N+]12CCC(CC1)C(=C(c1ccccc1)c1ccccc1)C2 the “activity change, negative = cytotoxicity” value was 5.87%.
For C[C@@H]1C[C@@H]([C@H](O)CC2CC(=O)NC(=O)C2)C(=O)[C@@H](C)C1, the “activity change, negative = cytotoxicity” value was -0.556%.
For CC(C)(O)C1C2OC(=O)C1C1(O)CC3OC34C(=O)OC2C14C (stereo not given), the “activity change, negative = cytotoxicity” value was 16.7%.
In the case of NN=C(N)N, the “activity change, negative = cytotoxicity” value is reported as 23.2%.
For CCn1nc(/C=C/c2ccccc2)nc2c(=O)n(C)c(=O)nc1-2, the Potency was 6.56 µM (active).
In the case of Fc1ccc(C2NCCc3[nH]cnc32)cc1 (stereo not given), the “activity change, negative = cytotoxicity” value is reported as 4.03%.
In the case of CC(C)c1ccc(N=Nc2c(O)[nH]c(=O)[nH]c2=O)cc1, the “activity change, negative = cytotoxicity” value is reported as -4.42%.
In the case of C[C@H]1C[C@@H](C)C(=O)[C@@H]([C@H](O)CC2CC(=O)NC(=O)C2)C1, the “activity change, negative = cytotoxicity” value is reported as -7.21%.
With O=c1c2ccccc2nc(/C=C/c2ccc(O)cc2)n1-c1cccc(O)c1 the “activity change, negative = cytotoxicity” value was 11.7%.
With CN(c1ccccc1)c1ccc([N+](=O)[O-])c2nonc12 the “activity change, negative = cytotoxicity” value was 11.3%.
For NC(=O)c1cc(N2CC2)c([N+](=O)[O-])cc1[N+](=O)[O-], the “activity change, negative = cytotoxicity” value was 3.35%.
For CC1CN(c2ccc([N+](=O)[O-])c3cccnc23)CC(C)N1 (stereo not given), the “activity change, negative = cytotoxicity” value was 1.72%.
For COC1/C=C/C=C(\C)Cc2cc(O)c(Cl)c(c2)N(C)C(=O)CC(OC(=O)C(C)C)C2(C)OC2C(C)C2CC1(O)NC(=O)O2 (stereo not given), the “activity change, negative = cytotoxicity” value was -0.0231%.
For CC1CC(C)CC(C)C(O)C(C#N)=CC=CCC(C2CCCC2C(=O)O)OC(=O)CC(O)C(C)C1 (stereo not given), the Potency was 2.33 µM (active).
For CN1CCN(c2ccc([N+](=O)[O-])c3cccnc23)CC1, the “activity change, negative = cytotoxicity” value was 10.1%.
In the case of c1ccc2c(c1)[I+]c1ccccc1-2, the Potency is reported as 0.0826 µM (active).
With O=[N+]([O-])c1ccc(O)c([N+](=O)[O-])c1 the “activity change, negative = cytotoxicity” value was 9.5%.
In the case of CCOc1ccc(-n2c(-c3cccs3)nc3ccccc3c2=O)cc1, the “activity change, negative = cytotoxicity” value is reported as -8.26%.
In the case of Cc1cc([N+](=O)[O-])c2ccccc2[n+]1[O-], the Potency is reported as 1.17 µM (active).
In the case of Cc1nc2ccccc2c(=O)n1-c1cc([N+](=O)[O-])cc([N+](=O)[O-])c1, the “activity change, negative = cytotoxicity” value is reported as 13.7%.
